Assay results published in publication PMC5540273 (PLoS ONE, 2017).

What was measured:
Settings in all cases: concentration: 1 μM, replicates: in singlicate; n = 1
ACVR1B = system: ACVR1B
ACVR1 = system: ACVR1
ACVR2A = system: ACVR2A
ACVR2B = system: ACVR2B
ACVRL1 = system: ACVRL1
ADCK3 = system: T1, ADCK3
T1 construct: gene CABC1

ADCK4 = system: ADCK4
AKT1 = system: AKT1
AKT2 = system: AKT2
AKT3 = system: AKT3
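Note: KINOMEscan kinase panel screen.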

SMILES	%Inh (ACVR1B) [%]	%Inh (ACVR1) [%]	%Inh (ACVR2A) [%]	%Inh (ACVR2B) [%]	%Inh (ACVRL1) [%]	%Inh (ADCK3) [%]	%Inh (ADCK4) [%]	%Inh (AKT1) [%]	%Inh (AKT2) [%]	%Inh (AKT3) [%]
Nc1ncnc2c1ncn2-c1cccc(F)c1 [SKF-97560]	0	1	0	0	0	21	0	9	12	0
O=c1cc(N2CCOCC2)nc2n(Cc3ccc(F)c(Cl)c3)ccn12 [GSK2297099]	0	0	0	0	0	0	11	0	13	0
CCCC(=O)Nc1n[nH]c2ncc(-c3cccc4ccccc34)cc12 [SB-642057]	0	26	0	9	59	5	5	0	39	0
Cc1cccc(-c2cc(-c3c[nH]nc3-c3ccccn3)ccn2)c1 [GW679395]	0	0	0	3	0	3	22	0	1	0
Cc1ccc(Oc2ccc(Nc3ncnc4cc[nH]c34)cc2C)cn1	27	2	0	0	0	16	0	17	0	0
Nc1n[nH]c2ncc(-c3ccccc3)cc12 [SB-517081]	0	8	0	5	0	7	19	0	12	0
COc1cc2ncn(-c3cc(OCCCc4ccccc4)c(C(N)=O)s3)c2cc1OC [GSK205189]	0	0	0	0	0	24	3	0	2	0
CCCNC(=O)Nc1ccc(Oc2ncnc3ccn(C)c23)cc1	13	0	2	0	0	0	0	7	8	0
COc1ccc(Nc2nccc(N3CCC(NS(=O)(=O)c4ccc(NC(C)=O)cc4)C3)n2)cc1 (centres unmarked) [GSK1379729]	3	34	32	22	8	9	38	0	7	0
CN(C)c1cc(-c2ccc3c(N)n[nH]c3c2)nc(N)n1 [GSK2219329]	0	0	0	1	0	9	23	0	0	0
COC(=O)c1c(-c2ccccc2)c2cc(Br)ccc2c(=O)n1Cc1ccc(S(C)(=O)=O)cc1	0	15	0	0	0	12	8	14	28	0
CN1C(=O)C(Nc2cc(Cl)c(O)c(Cl)c2)=C(c2ccc(Cl)cc2)C1=O [SB-404321]	0	0	0	0	0	3	16	0	0	0
COc1ccc(CNC(=O)NC2CCN(c3ccnc(Nc4ccc(F)cc4)n3)C2)cc1 (centres unmarked) [GSK1379706]	0	49	0	5	0	29	48	0	0	0
Cc1cccc(-c2nc(Nc3ccc4c(cnn4C)c3)c3ccccc3n2)n1 [GW876731]	64	0	2	0	0	8	4	21	0	20
Cl.c1ccc(Cn2cnc3cc(Nc4ncnc5ccccc45)ccc32)cc1 [GW272142]	0	17	0	2	0	13	34	0	3	0
CCS(=O)c1ccc(-c2coc3ccc(-c4nnc(C)o4)cc23)cc1 (centres unmarked)	0	5	0	0	6	5	0	0	0	0
COc1ccc(-c2coc3ccc(-c4nnc(SCc5cccc(C#N)c5)o4)cc23)cc1	6	6	0	0	0	21	0	0	2	0
COc1cc(OC)cc(-c2cc3cnc(N)nc3nc2NC(=O)NC(C)(C)C)c1	10	0	0	0	0	0	0	4	11	24

SMILES	%Inh (ACVR1B) [%]	%Inh (ACVR1) [%]	%Inh (ACVR2A) [%]	%Inh (ACVR2B) [%]	%Inh (ACVRL1) [%]	%Inh (ADCK3) [%]	%Inh (ADCK4) [%]	%Inh (AKT1) [%]	%Inh (AKT2) [%]	%Inh (AKT3) [%]
CCC(=O)c1c(-c2ccccc2)c2cc(Cl)ccc2c(=O)n1Cc1cc(S(C)(=O)=O)n(CC(N)=O)n1	0	0	14	0	0	29	0	0	0	0
CCn1c(-c2ccoc2)nc2cnccc21 [SB-733887]	0	15	0	18	0	10	20	0	14	0
COc1cc2ncn(-c3cc(OCc4ccncc4Br)c(C(N)=O)s3)c2cc1OC [GW854278]	9	5	8	2	0	15	0	0	0	0
O=C(NCc1cccs1)c1cc(C(=O)c2c(Cl)cccc2Cl)c[nH]1 [GW823670]	12	0	0	0	5	0	0	0	0	0
Cc1cc(Nc2nc(-c3cccc(C)n3)nc3ccccc23)ccn1 [GW872411]	73	0	2	13	0	0	0	0	0	2
CCS(=O)(=O)c1ccc(OC)c(Nc2ncc(-c3ccc(F)cc3)o2)c1.Cl [GW591947]	0	0	0	0	0	1	15	0	0	9
O=C1NC(=O)C(c2ccccc2)=C1Nc1cccc(O)c1 [SB-390534]	0	22	0	0	0	0	0	0	0	0
COc1cccc(C2=C(N(C)c3ccccc3)C(=O)NC2=O)c1 [SB-334865]	0	28	0	3	0	4	21	0	13	0
Fc1cccc(CSc2nnc(-c3ccc4c(c3)CCO4)o2)c1	17	0	0	0	0	0	6	12	14	0
COC(=O)c1c(-c2ccccc2)c2cc(Br)ccc2c(=O)n1Cc1ccc(NC(=O)CCC(=O)O)cc1	0	0	0	0	0	0	0	12	11	0
COc1cc2nccc(Nc3ccc(OCc4ccc(NC(C)=O)cc4)cc3)c2cc1OC.Cl [GW440135]	0	25	0	1	4	15	23	6	0	0
OCCCNc1nccc(-c2c(-c3cccc(C(F)(F)F)c3)nn3cc(C(F)(F)F)ccc23)n1 [GW630813]	0	0	0	0	0	68	43	0	0	0
CCc1nc(-c2cccc(C)c2)c(-c2ccncc2)s1	20	3	5	0	5	55	0	0	0	0
Cc1ccccc1COc1cc(-n2cnc3cc(Cl)ccc32)sc1C(N)=O [GW813349]	0	0	10	19	3	12	0	0	3	6
O=C(Nc1n[nH]c2nc(-c3ccccc3)c(Cl)cc12)C1CC1 [SB-734909]	7	0	7	8	0	0	0	0	0	0
COc1cc(Nc2ccnc3ccc(C(F)(F)F)cc23)cc(OC)c1OC [GW577382]	0	67	0	0	52	86	54	0	20	0
CCC(=O)c1c(-c2ccccc2)c2cc(Cl)ccc2c(=O)n1Cc1cc(C(=O)NC2CC2)n(C)n1	0	0	0	0	0	0	10	0	7	0
